Laboratory results as given in PubChem BioAssay.
Several values for one entry are separate records, joined by “and”; a condition that tells them apart may be missing. Identical values can stand only once. The source holds several records for some structures; these can differ, active in one and inactive in another. Activity calls are given as the source filed them. No stated cut-off is given here; in the data, active means parasite load remaining mostly below about 12% (no sharp cut-off); inactive means mostly above about 10%.

Assay: P. berghei load reduction in hepatocytes – cell-based, HepG2, luciferase luminescence, HepG2 viability, primary screen (AID 624349);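 further: 100% = mean of DMSO negative control wells on the same plate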
Details: P. berghei liver stage in HepG2, luciferase luminescence, concentration not given here; parasite load remaining: stronger effect = lower value; viability: measured here: HepG2 viability without parasites

| Compound | parasite load remaining | viability |
| --- | --- | --- |
| COc1ccc([C@@H]2CC(=O)c3c(O)cc(O[C@@H]4O[C@H](CO[C@@H]5O[C@@H](C)[C@H](O)[C@@H](O)[C@H]5O)[C@@H](O)[C@H](O)[C@H]4O)cc3O2)cc1O | 169% (inactive) | 116% |
| C[C@H]1O[C@@H](O[C@H]2[C@@H](O)C[C@H](O[C@H]3[C@@H](O)C[C@H](O[C@H]4CC[C@@]5(C)[C@H](CC[C@@H]6[C@@H]5C[C@@H](O)[C@]5(C)[C@@H](C7=CC(=O)OC7)CC[C@]65O)C4)O[C@@H]3C)O[C@@H]2C)C[C@H](O)[C@@H]1O | -10.5% (inactive) and 8.38% (inactive) | 46.2% and 21% |
| CCC[C@@H]1C[C@@H](C(=O)N[C@@H]([C@H]2O[C@H](SC)[C@H](O)[C@@H](O)[C@H]2O)[C@@H](C)O)N(C)C1 | 63.5% (inactive) | 128% |
| CN[C@H](CC(C)C)C(=O)N[C@H]1C(=O)N[C@@H](CC(N)=O)C(=O)N[C@H]2C(=O)N[C@H]3C(=O)N[C@H](C(=O)N[C@H](C(=O)O)c4cc(O)cc(O)c4-c4cc3ccc4O)[C@H](O)c3ccc(c(Cl)c3)Oc3cc2cc(c3O[C@@H]2O[C@H](CO)[C@@H](O)[C@H](O)[C@H]2O[C@H]2C[C@](C)(N)[C@H](O)[C@H](C)O2)Oc2ccc(cc2Cl)[C@H]1O | 70.2% (inactive) | 74.3% |
| C=C(C)[C@@H]1CC[C@]2(C(=O)O)CC[C@]3(C)[C@H](CC[C@@H]4[C@@]5(C)CC[C@H](O)C(C)(C)[C@@H]5CC[C@]43C)[C@@H]12 | -8.09% (active) and 64% (inactive) | 99.2% and 78.2% |
| C[C@@H]1[C@H](O)[C@@H](C)/C=C/C=C/C=C/C=C/C=C/C=C/C=C/[C@H](O[C@@H]2O[C@H](C)[C@@H](O)[C@H](N)[C@@H]2O)C[C@@H]2O[C@](O)(C[C@@H](O)C[C@@H](O)[C@H](O)CC[C@@H](O)C[C@@H](O)CC(=O)O[C@H]1C)C[C@H](O)[C@H]2C(=O)O | 70.3% (inactive) | 129% |
| C[C@H](CCC(=O)O)[C@H]1CC[C@H]2[C@@H]3[C@H](O)C[C@@H]4C[C@H](O)CC[C@]4(C)[C@H]3CC[C@]12C | 42% (inactive) and 91.9% (inactive) | 46.4% and 85.3% |
| CCC(=O)NCC[C@@H]1CCc2ccc3c(c21)CCO3 | 159% (inactive) and -0.665% (active) | 88.5% and 95.2% |
| CCC[C@@H]1C[C@@H](C(=O)N[C@@H]([C@H]2O[C@H](SC)[C@H](O)[C@@H](O)[C@H]2O)[C@H](C)Cl)N(C)C1 | 69.6% (inactive) and 41% (inactive) | 232% and 102% |
| CC[C@@]1(O)C[C@H](O[C@H]2C[C@H](N(C)C)[C@H](O[C@H]3C[C@H](O)[C@H](O[C@H]4CCC(=O)[C@H](C)O4)[C@H](C)O3)[C@H](C)O2)c2c(cc3c(c2O)C(=O)c2c(O)cccc2C3=O)[C@H]1C(=O)OC | -0.835% (inactive) | 14.5% |
| N=c1ccn2c(n1)O[C@H]1[C@H](O)[C@@H](CO)O[C@H]12 | 29.5% (inactive) | 73.5% |
| O=C(O)c1cc(=O)c2ccccc2[nH]1 | 196% (inactive) | 68.4% |
| CC(C)C[C@H]1C(=O)N2CCC[C@H]2[C@]2(O)O[C@](NC(=O)[C@@H]3C=C4c5cccc6[nH]c(Br)c(c56)C[C@H]4N(C)C3)(C(C)C)C(=O)N12 | 105% (inactive) | 88.9% |
| C[C@H]1C[C@H]2[C@@H]3CCC4=CC(=O)C=C[C@]4(C)[C@@]3(F)[C@@H](O)C[C@]2(C)[C@@]1(O)C(=O)CO | 183% (inactive) and 101% (inactive) | 104% and 71.8% |
